From the supplement of paper PMC9950053
Counter-ions that a name gives are not always drawn.

Test system: Danio rerio larvae (5 dpf)
Assay: combined upward orientation toward moving lines (periods 7-14) minus DMSO control (percentage points); higher = more orientation with moving lines than DMSO larvae
Conditions: 10 µM; exposure time: 3 h pre-incubation + 3 h imaging
Procedure: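 Wild-type 5 dpf zebrafish larvae (n=48 per drug, 96-well plates, 28.5 °C) were exposed to Tocris FDA-approved library compounds at 10 µM (0.1% DMSO) for 3 h before and 3 h during imaging. Images were taken every 6 s during visual and acoustic stimuli, and larvae were tracked with Z-LaP Tracker. Each measure is the treated-group mean minus the DMSO control mean (n=844), in percentage points. This mapping covers compounds with 5-character plate codes.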

SMILES | combined upward orientation toward moving lines
O=c1n(CCCN2CCN(c3cccc(Cl)c3)CC2)nc2ccccn12 [Trazodone hydrochloride] | -3.19
CC(=O)Nc1ccc(O)cc1 [Acetaminophen] | -1.22
NS(=O)(=O)c1cc2c(cc1Cl)NC(C1CC3C=CC1C3)NS2(=O)=O (configuration not stated) [Cyclothiazide] | -2.57
COc1cc([C@@H]2c3cc4c(cc3[C@@H](O[C@@H]3O[C@@H]5CO[C@@H](C)O[C@H]5[C@H](O)[C@H]3O)[C@H]3COC(=O)[C@H]23)OCO4)cc(OC)c1O [Etoposide] | -2.65
COCCc1ccc(OCC(O)CNC(C)C)cc1 (configuration not stated) [Metoprolol tartrate] | -3.38
CC(=O)Oc1cc2c(s1)CCN(C(C(=O)C1CC1)c1ccccc1F)C2 (configuration not stated) [Prasugrel] | -5.5
CC(C)OC(=O)C(C)(C)Oc1ccc(C(=O)c2ccc(Cl)cc2)cc1 [Fenofibrate] | 6.13
C#CCN[C@@H]1CCc2ccccc21 [Rasagiline mesylate] | -1.34
OCCN1C[C@H](O)[C@@H](O)[C@H](O)[C@H]1CO [Miglitol] | -1.58
N#C[C@@H]1C[C@@H]2C[C@@H]2N1C(=O)[C@@H](N)C12CC3CC(CC(O)(C3)C1)C2 [Saxagliptin hydrochloride] | -3.59
CC[C@H]1OC(=O)[C@H](C)[C@@H](O[C@H]2C[C@@](C)(OC)[C@@H](O)[C@H](C)O2)[C@H](C)[C@@H](O[C@@H]2O[C@H](C)C[C@H](N(C)C)[C@H]2O)[C@](C)(O)C[C@@H](C)CN(C)[C@H](C)[C@@H](O)[C@]1(C)O [Azithromycin] | -3.81
CN[C@H]1CC[C@@H](c2ccc(Cl)c(Cl)c2)c2ccccc21 [Sertraline hydrochloride] | -5.13
COc1ccccc1Oc1c(NS(=O)(=O)c2ccc(C(C)(C)C)cc2)nc(-c2ncccn2)nc1OCCO [Bosentan] | -0.697
Clc1ccc2nsnc2c1NC1=NCCN1 [Tizanidine hydrochloride] | -5.19
CC(C)COCC(CN(Cc1ccccc1)c1ccccc1)N1CCCC1 (configuration not stated) [Bepridil hydrochloride] | 3.56
CN(C)C(=N)NC(=N)N [Metformin hydrochloride] | 1.11
OCc1cc(C(O)CNCCCCCCOCCCCc2ccccc2)ccc1O (configuration not stated) [Salmeterol xinafoate] | -1.98
CNS(=O)(=O)Cc1ccc2[nH]cc(CCN(C)C)c2c1 [Sumatriptan succinate] | -8.09
COc1cc2nccc(Oc3ccc(NC(=O)C4(C(=O)Nc5ccc(F)cc5)CC4)cc3)c2cc1OC | -10.5

SMILES | combined upward orientation toward moving lines
CNCc1ccc(-c2[nH]c3cc(F)cc4c3c2CCNC4=O)cc1 [Rucaparib camsylate] | 2
COc1cc(N)c(Cl)cc1C(=O)NC1CCN(CCCOc2ccc(F)cc2)CC1OC (configuration not stated) [Cisapride] | -4.69
C[C@@H]1C[C@H]2[C@@H]3CCC4=CC(=O)C=C[C@]4(C)[C@@]3(F)[C@@H](O)C[C@]2(C)[C@@]1(O)C(=O)CO [Dexamethasone] | -5.03
Cc1cc2c(s1)Nc1ccccc1N=C2N1CCN(C)CC1 [Olanzapine] | 3.25
N#Cc1ccc2[nH]cc(CCCCN3CCN(c4ccc5oc(C(N)=O)cc5c4)CC3)c2c1 [Vilazodone hydrochloride] | -4.15
C[C@H]1O[C@H](O[C@H]2[C@H](O)[C@@H](O)[C@@H](O[C@H]3[C@H](O)[C@@H](O)C(O)O[C@@H]3CO)O[C@@H]2CO)[C@H](O)[C@@H](O)[C@@H]1N[C@H]1C=C(CO)[C@@H](O)[C@H](O)[C@H]1O (some centres not stated) [Acarbose] | 4.65
CNC(=O)c1cc(Oc2ccc(NC(=O)Nc3ccc(Cl)c(C(F)(F)F)c3)cc2)ccn1 [Sorafenib] | -23.2
COc1ccccc1OCC(O)CN1CCN(CC(=O)Nc2c(C)cccc2C)CC1 (configuration not stated) [Ranolazine dihydrochloride] | 4.03
CCCc1nn(C)c2c(=O)[nH]c(-c3cc(S(=O)(=O)N4CCN(C)CC4)ccc3OCC)nc12 [Sildenafil citrate] | 0.372
CN(C)CCc1c[nH]c2ccc(C[C@H]3COC(=O)N3)cc12 [Zolmitriptan] | -1.47
CCc1nc(N)nc(N)c1-c1ccc(Cl)cc1 [Pyrimethamine] | 7.4
OC(c1cc(C(F)(F)F)nc2c(C(F)(F)F)cccc12)C1CCCCN1 (configuration not stated) [Mefloquine hydrochloride] | 5.79
O=C1CCc2ccc(OCCCCN3CCN(c4cccc(Cl)c4Cl)CC3)cc2N1 [Aripiprazole] | -7.24
CC(C)(C(=O)O)c1ccc(C(O)CCCN2CCC(C(O)(c3ccccc3)c3ccccc3)CC2)cc1 (configuration not stated) [Fexofenadine hydrochloride] | 1.12
O=C(O)C[C@H](O)C[C@H](O)/C=C/c1c(C2CC2)nc2ccccc2c1-c1ccc(F)cc1 [Pitavastatin calcium] | 2.14
NC(=O)OCC(COC(N)=O)c1ccccc1 [Felbamate] | 4.58
CCCCCCCN(CC)CCCC(O)c1ccc(NS(C)(=O)=O)cc1 (configuration not stated) [Ibutilide hemifumarate] | -0.0944
CCCC1O[C@@H]2C[C@H]3[C@@H]4CCC5=CC(=O)C=C[C@]5(C)[C@H]4[C@@H](O)C[C@]3(C)[C@]2(C(=O)CO)O1 (some centres not stated) [Budesonide] | 0.263
